# The list is not random: actives were taken first. Their share in the collection is about 2.4%.
# D2 antagonist = HTS Assay for Allosteric Antagonists of the Human D2 Dopamine Receptor: Primary Screen for Antagonists | D(2) dopamine receptor (Homo sapiens), P14416 | HEK293 TREx D2 cells, calcium flux, dopamine EC80 | inhibition, % at 10 µM | actives 2% (n = 340,000) | AID 485344, 2010; in the data active = inhibition above about 30%; inactive = below that, where a call was filed; note: 0% is about no effect
# Target sequence (P14416 whole entry, looked up): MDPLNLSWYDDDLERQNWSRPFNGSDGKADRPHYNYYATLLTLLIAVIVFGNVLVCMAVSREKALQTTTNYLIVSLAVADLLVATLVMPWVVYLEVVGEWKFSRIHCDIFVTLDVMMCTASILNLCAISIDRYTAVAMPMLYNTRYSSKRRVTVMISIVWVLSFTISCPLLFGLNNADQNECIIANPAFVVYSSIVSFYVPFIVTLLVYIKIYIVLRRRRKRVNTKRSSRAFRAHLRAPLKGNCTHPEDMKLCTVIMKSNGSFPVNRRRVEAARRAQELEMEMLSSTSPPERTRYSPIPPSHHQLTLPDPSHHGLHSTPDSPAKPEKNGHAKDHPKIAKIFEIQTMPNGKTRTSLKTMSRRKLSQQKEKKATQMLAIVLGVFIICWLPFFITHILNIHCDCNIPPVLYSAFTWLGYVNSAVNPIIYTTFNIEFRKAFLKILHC
#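 Measurement of antagonist activity uses fluorescent calcium dye in inducible HEK293 T-REx D2 cells: 10 s baseline, compound addition with 180 s read, EC80 dopamine addition with a further 180 s read.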
# D2 PAM-1 = Beta-Arrestin HTS for Positive Allosteric Modulators of the Human D2 Dopamine Receptor: Potentiators; actives 0.23% (n = 360,000); D(2) dopamine receptor (Homo sapiens), P14416; DiscoveRx D2 beta-arrestin cells, luminescence, 90 min; 100% = 57 uM dopamine signal; potentiation, % (test concentration not listed); AID 624464, 2012; in the data active = potentiation above about 50%; inconclusive = mostly about 30% to 49%
#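 D2 cells co-treated with compound plus 50 nM dopamine (EC20) for 90 min at 37 deg C to detect potentiation. Beta-arrestin recruitment was read as enzyme-fragment luminescence after 1 h at ambient temperature. Full response was set by 57 uM dopamine.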
# D2 PAM-2 = HTS Assay for Positive Allosteric Modulators of the Human D2 Dopamine Receptor: Primary Screen for Potentiators; D(2) dopamine receptor (Homo sapiens), P14416; HEK293 T-REx D2, calcium flux, EC20 dopamine potentiation; potentiation, % at 10 µM; actives 0.34% (n = 340,000);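 active = potentiation over 3 SD above the plate norm, cut at about 30% in these data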; note: 0% is about no effect
#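 Tetracycline-induced HEK293 T-REx cells force-coupled to calcium signalling expressed D2; compounds were pin-added after a 10 s baseline, read kinetically 180 s, then an EC20 dopamine challenge followed with a further 180 s calcium read.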
# D2 ag-1 = HTS Assay for Allosteric Agonists of the Human D2 Dopamine Receptor: Primary Screen for Agonists; activation, % at 2 µM; actives 0.53% (n = 340,000); HEK293 T-REx D2 cells, calcium flux agonist mode; D(2) dopamine receptor (Homo sapiens), P14416;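 active = activation over 3 SD above normal in the single-dose calcium agonist read, cut at about 30% in these data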; note: 0% is about no effect
#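 Agonism is scored from calcium flux in a force-coupled, inducible HEK293 cell line expressing D2, read kinetically for 180 s after compound addition against dopamine controls.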
# D2 ag-2 = Beta-Arrestin HTS for Positive Allosteric Modulators of the Human D2 Dopamine Receptor: Agonists. actives 0.084% (n = 360,000). DiscoveRx PathHunter D2 beta-arrestin, luminescence, 90 min; 100% = 57 uM dopamine signal. activation, % (no concentration beside the values). D(2) dopamine receptor (Homo sapiens), P14416; in the data active = activation above about 40%; inconclusive = between about 15% and that limit
#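 Agonist mode: compounds alone added to overnight-plated D2 PathHunter cells for 90 min at 37 C, with 57 uM final dopamine (EC100) defining full response. Beta-arrestin recruitment detected by chemiluminescent reagent, read after 1 h at ambient temperature.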
# An asterisk follows results filed as active; u = inconclusive; x = not tested or not shown.
SMILES,D2 antagonist,D2 PAM-1,D2 PAM-2,D2 ag-1,D2 ag-2
Cc1ccc(NC(=O)CSc2nnc(C)n3c2cc2sccc23)c(C)c1,x,x,3,0,x
Nc1nonc1OCCOCCOCCOc1nonc1N,-17,-1,11,0,-3
CC1=Nc2ccc(Br)cc2C(c2ccccc2)N1CC(=O)NN (centres undefined),36*,-5,-25,-2,-6
O=C(NC1CCCC1)c1cc(-c2ccccc2O)on1,48*,-7,-6,0,-6
COc1ccc(-c2cc(C(F)(F)F)nc(N3CCCCCC3)n2)cc1,24,-9,-3,1,-5
CC(NC(=O)[C@H](C)NC(=O)c1ccco1)c1ccc(S(N)(=O)=O)cc1 (some centres undefined),14,-3,-10,1,-5
COc1ccc(/C=N/N(C(C)=O)c2nc(-c3ccc(C)cc3)cs2)cc1,-21,18,30*,-1,-1
OCCN1CCN(C(=S)c2ccc(Br)cc2)CC1,55*,-11,-7,0,-3
COCCN(C(=O)CCC(=O)Nc1cc(C)on1)C(C(=O)NC(C)(C)C)c1ccc(OC)cc1 (centres undefined),10,-2,-20,8,-10
O=C(O)c1ccc([N+](=O)[O-])cc1,x,-3,x,x,-1
O=C(c1ccc(N2C(=O)CCC2=O)cc1)N1CCOCC1,53*,2,-4,0,-1
CCN1CCN(c2nc3ccccn3c(=O)c2/C=C(\C#N)S(=O)(=O)c2ccccc2)CC1,34*,-21,-5,-1,-8
CCc1ccc(S(=O)(=O)Nc2ccc3[nH]c(=O)sc3c2)cc1,x,x,-3,1,x
COc1cccc2cc(C(=O)CC3(O)C(=O)N(Cc4ccccc4)c4ccccc43)c(=O)oc12 (centres undefined),5,-1,40*,0,-2
COc1ccc(CCNC(=O)CCCCn2c(=O)c3ccccc3n(Cc3ccc(Cl)cc3)c2=O)cc1OC,x,x,11,0,x
CC1CCN(c2nc(-c3ccccc3)cc(C(F)(F)F)n2)CC1,5,10,4,0,-1
COc1cc(C)c(S(=O)(=O)NCc2ccc3c(c2)OCO3)cc1C,32*,-8,-19,0,-3
Cc1ccc(S(=O)(=O)N(C)C)cc1NC(=O)CSc1nc2ccccc2[nH]1,31*,-35,-23,-2,1
N#Cc1c(N2CCN(C(=O)c3ccco3)CC2)nc(-c2ccccc2)c2c1CCCC2,32*,-12,2,1,-4
COc1cccc(-c2nc(NCC3CCCO3)c3ccccc3n2)c1O (centres undefined),4,10,15,1,-2
Cc1ccccc1CNC(=O)c1ccc(CN2CC(=O)N3CCCCC3C2=O)cc1 (centres undefined),x,x,1,0,x
COc1ccccc1N1CCN(Cc2ccc(C(=O)O)cc2)CC1,-2,-17,-3,1,-8
CC(C)c1ccc(NC(=O)Cc2cn(C)c3ccccc23)cc1,49*,-9,-8,0,-4
COC(=O)c1ccc(NC(=S)NCCC2=CCCCC2)cc1,55*,-19,-16,0,-1
CCCc1nnc(SCC(=O)N(CC)CC)n1CC1CCCO1 (centres undefined),-8,0,0,0,1
SMILES,D2 antagonist,D2 PAM-1,D2 PAM-2,D2 ag-1,D2 ag-2
COc1ccc(NC(=O)c2nn(C)c3c2CS(=O)(=O)c2ccccc2-3)cc1Cl,x,x,-2,1,x
Cc1ccc(-n2nc3c(c2NC(=O)c2ccco2)CS(=O)C3)c(C)c1 (centres undefined),33*,2,-1,0,-4
COc1ccccc1C1CCN(Cc2ccc(Cl)cc2Cl)CC1,24,-36,1,1,3
CC(Oc1ccc2ccc(=O)oc2c1)C(=O)NC(Cc1c[nH]c2ccc(O)cc12)C(=O)O (centres undefined),44*,7,-24,-1,9
Cc1ccc(S(=O)(=O)Nc2ccc3c(c2)nc(CN2CCCC2)n3C)cc1,72*,-52,-12,2,-3
Cc1cc(Br)ccc1NS(=O)(=O)c1c(C)[nH]c(=O)[nH]c1=O,1,-3,0,0,-4
COc1ccc(OC)c(NC(=O)c2c(NCc3ccc(C)o3)sc3c2CCC(C)C3)c1 (centres undefined),x,x,18,1,x
Cc1ccccc1S(=O)(=O)N(CC(O)CN1CCCCC1)c1ccccc1 (centres undefined),54*,-12,-17,1,-1
CCC(O)c1nc2ccccc2n1CCOc1cc(C)cc(C)c1 (centres undefined),x,x,11,-1,x
O=C(C1CCCCC1)N(Cc1ccccc1)c1ccccn1,-18,-8,-2,0,2
CC(C)C(=O)Nc1nnc(Cc2ccccc2)s1,30*,-3,6,1,-3
Cn1nc(C(F)(F)F)c(-c2ccccc2)c1NC(=O)c1ccco1,-8,-17,1,0,-4
Cc1ccc(/C=N/N2CCN(c3ccccn3)CC2)cc1,-15,-8,13,1,-1
Cc1ccc(C(=O)Nc2sc3c(c2C(=O)O)CCCCC3)o1,32*,4,3,1,-1
COc1ccc(/C=C2\N=C(SC)NC2=O)cc1,4,-2,31*,0,-4
CCOC(=O)C(NC(=O)c1ccccc1Cl)(Nc1ccc(C)c(C)c1)C(F)(F)F (centres undefined),-1,-9,13,-1,2
COc1ccc(NC(=O)c2c(NCc3ccc(C)o3)sc3c2CCCCC3)c(OC)c1,x,x,13,x,x
COc1ccccc1OCC(=O)N(Cc1ccco1)Cc1ccccc1F,x,x,16,x,x
COc1cccc(CNS(=O)(=O)c2ccc3c(c2)N(C)CCO3)c1,39*,1,21,0,-1
COC(=O)c1ccccc1NC(=O)N1CCC(n2c(C)nc3cccnc32)CC1,x,x,13,0,x

# Assay outcomes: PubChem BioAssay, National Center for Advancing Translational Sciences (NCATS)
